Reference: ChEMBL document CHEMBL3433997, “St. Jude Leishmania screening dataset” (2016)

Assays:
Format in all cases: functional
[1] = molecular target: Solute carrier family 2, facilitated glucose transporter member 1 (Homo sapiens) (UniProt P11166); assay: ST_JUDE_LEISH: Cytotoxicity at 2uM final concentration against transgenic Leishmania Mexicana promastigotes LmGLUT1 that are glucose transport deficient and complemented with the human glucose transporter GLUT1. Activity is measured by DNA content using SYBR green in vitro
Sequence of Solute carrier family 2, facilitated glucose transporter member 1 (Homo sapiens) (P11166 whole entry): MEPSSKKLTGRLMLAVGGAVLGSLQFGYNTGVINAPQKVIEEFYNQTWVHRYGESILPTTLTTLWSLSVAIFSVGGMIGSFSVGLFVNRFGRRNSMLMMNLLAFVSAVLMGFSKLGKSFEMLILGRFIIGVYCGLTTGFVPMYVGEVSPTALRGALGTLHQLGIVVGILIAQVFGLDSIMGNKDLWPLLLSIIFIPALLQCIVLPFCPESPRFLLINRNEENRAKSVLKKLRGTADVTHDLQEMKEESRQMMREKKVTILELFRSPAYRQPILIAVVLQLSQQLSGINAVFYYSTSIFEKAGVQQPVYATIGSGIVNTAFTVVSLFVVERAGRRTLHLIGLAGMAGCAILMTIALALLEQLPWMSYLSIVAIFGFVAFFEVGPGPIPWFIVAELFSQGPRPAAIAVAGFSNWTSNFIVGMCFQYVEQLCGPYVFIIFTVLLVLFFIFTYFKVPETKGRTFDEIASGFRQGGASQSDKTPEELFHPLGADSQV

[2] = molecular target: Hexose transporter 1 (Plasmodium falciparum) (UniProt O97467); assay: ST_JUDE_LEISH: Cytotoxicity at 2uM final concentration against transgenic Leishmania Mexicana promastigotes LmPfHT that are glucose transport deficient and complemented with the Plasmodium falciparum hexose transporter. Activity is measured by DNA content using SYBR green in vitro
[3] = molecular target: Glucose transporter (Leishmania mexicana) (UniProt O61059); assay: ST_JUDE_LEISH: Cytotoxicity at 2uM final concentration against transgenic Leishmania Mexicana promastigotes LmGT2 that are glucose transport deficient and complemented with the L. Mexicana glucose transporter 2. Activity is measured by DNA content using SYBR green in vitro

Row | SMILES | inhibition [1] | inhibition [2] | inhibition [3]
1 | Cc1ccc(C(NC(=O)Cc2ccccc2)c2ccc3cccnc3c2O)cc1 (stereo not drawn) | 8.52% | 22.8% | 0.77%
2 | O=C(Nc1ccc(Cl)cn1)c1sc2ccccc2c1O | 3.18% | 3.43% | 0.99%
3 | CC(C)(C)c1ccc(C(=O)N2CCC3(CC2)C(=O)N(CC(=O)NCC2CCCO2)CN3c2ccccc2)cc1 (stereo not drawn) | 0.44% | 4.61% | 0.02%
4 | CC(=O)Nc1ccc(C(=O)Nc2cccc(-c3cccc(-c4nc5ccccc5[nH]4)c3)c2)cn1 | 2.35% | -0.22% | 1.34%
5 | O=C(C1CCN(c2nnnn2-c2ccccc2)CC1)N1CCc2ccccc2C1 | 13% | 15.6% | 14.1%
6 | O=C(NCC1CCC(CNCCCc2ccccc2)CC1)Nc1ccc(Cl)c(Cl)c1 (stereo not drawn) | 1.76% | 0.18% | 0.92%
7 | CN1CCc2ccc(NC(=O)Nc3cccc([N+](=O)[O-])c3)cc2C1 | 1.58% | 0.7% | 1.63%
8 | O=C(/C=C/c1ccc(Cl)c(Cl)c1)NCCCCN1CCCN(C(=O)Nc2ccc(C(F)(F)F)cc2)CC1 | 3.18% | 4.68% | 1.09%
9 | CN1CCC(NC(=O)c2cccc(Nc3cc(Nc4cccc(Br)c4)ncn3)c2)CC1 | 4.2% | 3.45% | 2.65%
10 | CC(C)COc1ccc(Cl)cc1Cc1ccc(-c2nc3ccc(Br)cc3[nH]2)o1 | 5.75% | 5.74% | 4.95%
11 | Cc1[nH]c(C)c(-c2ccc(CCc3ccc(F)cc3F)cc2)c(=O)c1Cl | 0.89% | 1.94% | -0.68%
12 | CN1CCC(Oc2ccc(CN3CC[C@H](NC(=O)c4ccc(Cl)c(Cl)c4)C3)cc2Cl)C1 (stereo partly drawn) | 15.3% | 16% | 3.89%
13 | COc1ccc(-c2ccc(NC(=O)c3ccc(C#N)cc3)cc2)cc1CNC(C)C | 4.24% | 3.24% | 2.38%
14 | O=C(/C=N/O)Nc1ccccc1[N+](=O)[O-] | -1.31% | 0.8% | 0.39%
15 | COc1cc2nc(N3CCC(CNC(=O)c4ccc(-c5ccccc5)cc4)CC3)nc(N)c2cc1OC | 1.43% | 1.28% | 0.24%
16 | OCC1CCN(Cc2ccc(-c3ccc(-c4nc5cc(F)ccc5[nH]4)s3)cc2)CC1 | 4.75% | 3.26% | 4.89%
